# From the supplement of paper PMC8975748
# Counter-ions that a name gives are not always drawn. ± gives the standard deviation of the averaged measurements.
# How the values were obtained:
# [1] = system: Saccharomyces cerevisiae BY4741 SeMeCo community; test: mean cell size (pixel area) (pixels); higher = larger cells; conditions: 10 µM; 24 h; SM minimal medium
# Procedure, shortened: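 Mean cell pixel area per well was determined by automated confocal microscopy with Harmony analysis of paraformaldehyde-fixed cells. The cells, a Saccharomyces cerevisiae BY4741 community of four plasmids that each complement one auxotrophy and carry a fluorescent marker, were incubated for 24 h with drug at a final 10 µM in SM medium in 384-well plates. Numbers are averaged over 3 replicates. Same SeMeCo high-content imaging drug screen: Selleck FDA-approved drugs at 10 µM, 24 h in SM medium, 384-well plates, 3 replicates.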
# [2] = system: Saccharomyces cerevisiae BY4741 SeMeCo community; test: z-score of prototroph abundance vs DMSO median; higher = larger share of this subpopulation than in DMSO controls; conditions: 10 µM; 24 h; SM minimal medium; subpopulation (auxotrophy): Prototroph
# Procedure, shortened: (§1)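 A Saccharomyces cerevisiae BY4741 community carried four plasmids, each restoring one auxotrophy and encoding a distinct fluorescent protein. It was pre-grown overnight to OD600 1.0, diluted to 0.3, and 70 µl was added to 384-well plates acoustically predosed with library drugs (10 µM final), then grown 24 h in minimal SM medium. Cells were paraformaldehyde-fixed and imaged by automated confocal microscopy, with single-auxotroph fluorescent strains setting thresholds and autofluorescence correction. Each subpopulation's abundance was scored as a z-score against the vehicle-well median.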
# [3] = system: Saccharomyces cerevisiae BY4741 SeMeCo community; test: z-score of subpopulation abundance vs DMSO median, subpopulation auxotrophic for M; higher = larger share of this subpopulation than in DMSO controls; conditions: 10 µM; 24 h; SM minimal medium; subpopulation (auxotrophy): M
# Procedure, shortened: as §1
# [4] = system: Saccharomyces cerevisiae BY4741 SeMeCo community; test: z-score of subpopulation abundance vs DMSO median, subpopulation auxotrophic for U; higher = larger share of this subpopulation than in DMSO controls; conditions: 10 µM; 24 h; SM minimal medium; subpopulation (auxotrophy): U
# Procedure, shortened: as §1
# [5] = system: Saccharomyces cerevisiae BY4741 SeMeCo community; test: z-score of subpopulation abundance vs DMSO median, subpopulation auxotrophic for H; higher = larger share of this subpopulation than in DMSO controls; conditions: 10 µM; 24 h; SM minimal medium; subpopulation (auxotrophy): H
# Procedure, shortened: as §1
# [6] = system: Saccharomyces cerevisiae BY4741 SeMeCo community; test: z-score of subpopulation abundance vs DMSO median, subpopulation auxotrophic for LU; higher = larger share of this subpopulation than in DMSO controls; conditions: 10 µM; 24 h; SM minimal medium; subpopulation (auxotrophy): LU
# Procedure, shortened: as §1
# [7] = system: Saccharomyces cerevisiae BY4741 SeMeCo community; test: z-score of subpopulation abundance vs DMSO median, subpopulation auxotrophic for LM; higher = larger share of this subpopulation than in DMSO controls; conditions: 10 µM; 24 h; SM minimal medium; subpopulation (auxotrophy): LM
# Procedure, shortened: as §1
# [8] = system: Saccharomyces cerevisiae BY4741 SeMeCo community; test: z-score of subpopulation abundance vs DMSO median, subpopulation auxotrophic for HM; higher = larger share of this subpopulation than in DMSO controls; conditions: 10 µM; 24 h; SM minimal medium; subpopulation (auxotrophy): HM
# Procedure, shortened: as §1
# [9] = system: Saccharomyces cerevisiae BY4741 SeMeCo community; test: z-score of subpopulation abundance vs DMSO median, subpopulation auxotrophic for HU; higher = larger share of this subpopulation than in DMSO controls; conditions: 10 µM; 24 h; SM minimal medium; subpopulation (auxotrophy): HU
# Procedure, shortened: as §1
# [10] = system: Saccharomyces cerevisiae BY4741 SeMeCo community; test: z-score of subpopulation abundance vs DMSO median, subpopulation auxotrophic for UM; higher = larger share of this subpopulation than in DMSO controls; conditions: 10 µM; 24 h; SM minimal medium; subpopulation (auxotrophy): UM
# Procedure, shortened: as §1
# [11] = system: Saccharomyces cerevisiae BY4741 SeMeCo community; test: z-score of subpopulation abundance vs DMSO median, subpopulation auxotrophic for HLU; higher = larger share of this subpopulation than in DMSO controls; conditions: 10 µM; 24 h; SM minimal medium; subpopulation (auxotrophy): HLU
# Procedure, shortened: as §1
# [12] = system: Saccharomyces cerevisiae BY4741 SeMeCo community; test: z-score of subpopulation abundance vs DMSO median, subpopulation auxotrophic for HLM; higher = larger share of this subpopulation than in DMSO controls; conditions: 10 µM; 24 h; SM minimal medium; subpopulation (auxotrophy): HLM
# Procedure, shortened: as §1
# [13] = system: Saccharomyces cerevisiae BY4741 SeMeCo community; test: z-score of subpopulation abundance vs DMSO median, subpopulation auxotrophic for HUM; higher = larger share of this subpopulation than in DMSO controls; conditions: 10 µM; 24 h; SM minimal medium; subpopulation (auxotrophy): HUM
# Procedure, shortened: as §1
# [14] = system: Saccharomyces cerevisiae BY4741 SeMeCo community; test: z-score of subpopulation abundance vs DMSO median, subpopulation auxotrophic for LUM; higher = larger share of this subpopulation than in DMSO controls; conditions: 10 µM; 24 h; SM minimal medium; subpopulation (auxotrophy): LUM
# Procedure, shortened: as §1
# [15] = system: Saccharomyces cerevisiae BY4741 SeMeCo community; test: z-score of subpopulation abundance vs DMSO median, subpopulation auxotrophic for HLUM; higher = larger share of this subpopulation than in DMSO controls; conditions: 10 µM; 24 h; SM minimal medium; subpopulation (auxotrophy): HLUM
# Procedure, shortened: as §1
# [16] = system: Saccharomyces cerevisiae BY4741 SeMeCo community; test: z-score of subpopulation abundance vs DMSO median, subpopulation auxotrophic for HL; higher = larger share of this subpopulation than in DMSO controls; conditions: 10 µM; 24 h; SM minimal medium; subpopulation (auxotrophy): HL
# Procedure, shortened: as §1
Structure (SMILES),mean cell size [1],z-score of prototroph abundance [2],z-score of subpopulation abundance [3],z-score of subpopulation abundance [4],z-score of subpopulation abundance [5],z-score of subpopulation abundance [6],z-score of subpopulation abundance [7],z-score of subpopulation abundance [8],z-score of subpopulation abundance [9],z-score of subpopulation abundance [10],z-score of subpopulation abundance [11],z-score of subpopulation abundance [12],z-score of subpopulation abundance [13],z-score of subpopulation abundance [14],z-score of subpopulation abundance [15],z-score of subpopulation abundance [16]
CCCCCCCCCCCCCCCCCCOP(=O)([O-])OC1CC[N+](C)(C)CC1 [Perifosine (KRX-0401)],9.8 ± 0.56,-18.5,-5.15,-2.84,3.48,12.1,1.78,12.7,8.89,7.06,13.3,31.5,45.1,10.2,180,–
CC[C@H]1OC(=O)[C@H](C)[C@@H](O[C@H]2C[C@@](C)(OC)[C@@H](O)[C@H](C)O2)[C@H](C)[C@@H](O[C@@H]2O[C@H](C)C[C@H](N(C)C)[C@H]2O)[C@](C)(O)C[C@@H](C)CN[C@H](C)[C@@H](O)[C@]1(C)O [Azathramycin],12.5 ± 0.16,0.12,0,0.07,0.33,-0.39,-0.14,–,-0.16,–,-1.12,-0.79,0.01,–,-0.5,-0.33
CN(C)CC/C=C1/c2ccccc2Sc2ccc(Cl)cc21 [Chlorprothixene],12.2 ± 0.36,0.08,0.73,0.62,–,-0.59,–,-0.62,0.13,0.34,-0.48,-0.36,-0.32,-0.1,-0.55,-0.06
CCCc1cc(C(N)=S)ccn1 [Protionamide],–,–,0.32,-0.66,-0.56,-0.68,0.16,–,-0.73,0.32,-0.42,-0.03,0.47,-0.28,-0.96,-0.83
CN[C@H](CC(C)C)C(=O)N[C@H]1C(=O)N[C@@H](CC(N)=O)C(=O)N[C@H]2C(=O)N[C@H]3C(=O)N[C@H](C(=O)N[C@H](C(=O)O)c4cc(O)cc(O)c4-c4cc3ccc4O)[C@H](O)c3ccc(c(Cl)c3)Oc3cc2cc(c3O[C@@H]2O[C@H](CO)[C@@H](O)[C@H](O)[C@H]2O[C@H]2C[C@](C)(N)[C@H](O)[C@H](C)O2)Oc2ccc(cc2Cl)[C@H]1O [Vancomycin HCl],12.1 ± 0.11,0,0.48,-0.35,-0.1,0.18,0.26,0.33,0.05,0.58,-0.51,0.73,0.51,–,-0.53,-0.36
CC1(C)S[C@@H]2[C@H](NC(=O)C(C(=O)O)c3ccccc3)C(=O)N2[C@H]1C(=O)O (stereo not given in full) [Carbenicillin disodium],12.53 ± 0.098,0.19,0.64,–,-0.07,-0.26,–,0.66,–,–,0.36,-0.53,0.12,-0.76,-0.61,-0.49
CCCCCOc1ccc(-c2cc(-c3ccc(C(=O)N[C@H]4C[C@@H](O)[C@@H](O)NC(=O)[C@@H]5[C@@H](O)[C@@H](C)CN5C(=O)[C@H]([C@H](O)CC(N)=O)NC(=O)[C@H]([C@H](O)[C@@H](O)c5ccc(O)c(OS(=O)(=O)O)c5)NC(=O)[C@@H]5C[C@@H](O)CN5C(=O)[C@H]([C@@H](C)O)NC4=O)cc3)no2)cc1 [Micafungin Sodium],12.4 ± 0.26,-14.6,-8.01,-1.73,27.4,1.46,0.72,–,13.2,1.81,12,61.8,13.9,–,–,42.5
C[N+]1(C)CCC(OC(=O)C(O)(c2ccccc2)C2CCCC2)C1 (stereo not given) [Glycopyrrolate],12.32 ± 0.11,-0.59,0.07,1.42,-0.58,0.76,-0.6,-0.21,–,–,-0.14,0.17,0.23,0.56,-0.01,-0.5
COc1cc(/C=C/C(=O)N2CCN(CC(=O)N3CCCC3)CC2)cc(OC)c1OC [Cinepazide maleate],12.6 ± 0.14,–,0,1.16,-0.51,0.47,-1.06,-0.1,0.48,0.61,0.11,-0.01,-0.05,-0.41,-0.53,–
CO[C@@]1(NC(=O)C(C(=O)O)c2ccc(O)cc2)C(=O)N2C(C(=O)O)=C(CSc3nnnn3C)CO[C@@H]21 (stereo not given in full) [Latamoxef sodium],–,0.35,0.17,-0.29,0.8,-0.08,-0.29,-0.22,0,-0.41,0.4,0.83,-0.43,-0.71,0.61,-0.07
CC(NCCC(c1ccccc1)c1ccccc1)c1ccccc1 (stereo not given) [Fendiline hydrochloride],–,–,-1.56,-0.43,-1.47,-0.77,-0.45,-1.15,-0.97,–,-0.27,-0.59,-0.72,0.05,-0.29,–
C=C1CCN([C@H](C)[C@](O)(Cn2cncn2)c2ccc(F)cc2F)CC1 [Efinaconazole],–,-9.55,2.69,-0.68,11.9,-1.98,2.18,3.94,2.02,16.2,3,10.7,7.05,7.49,20.3,11.6
COCCCOc1ccnc(C[S+]([O-])c2nc3ccccc3[nH]2)c1C (stereo not given) [Rebeprazole sodium],12.5 ± 0.13,-0.38,0.58,0.15,-0.76,-0.77,0.03,0.23,–,0.75,1.09,-0.22,0.36,0.11,0.04,-0.55
Cn1c(=O)c2[nH]cnc2n(C)c1=O [Aminophylline],12.5 ± 0.19,-0.44,0.43,–,-0.41,1.06,0.92,0.42,-0.5,0.33,-0.5,-0.27,0.11,0.29,-0.29,0.54
